Cytotoxicity call data for 64 compounds are collected here from the antibiotic and cytotoxicity screens of Wong et al. (2023).

The campaign covered roughly 39,000 compounds. About 3,300 (8.5%) were called active. This is one part of a sample in which actives are shown more often than they occur.

This assay has as its system HepG2. Briefly: cytotoxicity call (relative viability < 0.9). The conditions noted are these: 10 µM.
In the case of `CO[C@@H](CCO)[C@@H](O)c1ccc(O)c(F)c1`, the cytotoxicity call is “inactive”. For the compound `Cc1ccc(S(=O)(=O)Nc2ccc3c(c2)C(=O)N([C@@H](C)CO)C[C@@H](C)[C@@H](CN(C)CC2CCCCC2)OCCCC[C@H](C)O3)cc1`, the cytotoxicity call was “inactive”. As for `Cc1ccc(S(=O)(=O)Nc2ccc3c(c2)C(=O)N([C@@H](C)CO)C[C@H](C)[C@@H](CN(C)C(=O)Nc2ccc(C(F)(F)F)cc2)OCCCC[C@H](C)O3)cc1`, the entry is “active”. For `C[C@@H]1CN([C@@H](C)CO)C(=O)c2cccc(NS(=O)(=O)c3cn(C)cn3)c2O[C@@H]1CN(C)C(=O)Nc1ccc2c(c1)OCO2`, the cytotoxicity call is “inactive”. As to `COc1ccc2c3c([nH]c2c1)[C@H](CO)N(C[C@]13CN(C1)S(=O)(=O)c1cccs1)C(=O)c1ccccc1`, the cytotoxicity call was “inactive”. For the compound `C[C@@H]1CN([C@@H](C)CO)C(=O)c2cc(NC(=O)CCCN(C)C)ccc2O[C@H]1CN(C)C(=O)Nc1ccc2c(c1)OCO2`, the cytotoxicity call was “inactive”. With `C[C@@H]1CN([C@H](C)CO)C(=O)c2cc(NS(=O)(=O)c3ccc(F)cc3)ccc2O[C@H]1CN(C)S(=O)(=O)c1cn(C)cn1`, the cytotoxicity call was “active”. As for `CCN1CCCC1CNC(=O)c1cc(S(N)(=O)=O)ccc1OC` (stereo not drawn), the entry is “inactive”; as for `C[C@@H]1CN([C@@H](C)CO)S(=O)(=O)c2ccc(C#Cc3ccc(F)cc3)cc2O[C@@H]1CN(C)C(=O)CN(C)C`, “inactive”. For `COCC#Cc1ccc2c(c1)O[C@@H](CN(C)C(=O)Nc1ccc(OC)cc1)[C@H](C)CN([C@@H](C)CO)S2(=O)=O`, the cytotoxicity call is “inactive”. As for `COc1ccc(CN(C)C[C@@H]2OCCCC[C@@H](C)Oc3ccc(NC(=O)Cc4ccccc4)cc3C(=O)N([C@H](C)CO)C[C@H]2C)cc1`, the cytotoxicity call was “inactive”. Regarding `CC1(C)CC(=O)c2c(C(F)(F)F)nn(-c3ccc(C(N)=O)c(O[C@H]4CC[C@H](N)CC4)c3)c2C1`, the cytotoxicity call was “inactive”. `COc1ccccc1C#Cc1cnc2c(c1)C(=O)N([C@@H](C)CO)C[C@@H](C)[C@@H](CN(C)C(=O)CC1CC1)O2`: the cytotoxicity call was “inactive”. In the case of `CS(=O)(=O)N1C[C@H](O)COC[C@@H]2O[C@@H](CC(=O)NCCc3ccncc3)CC[C@H]21`, the cytotoxicity call was “inactive”.

Take `O=C(C=Cc1ccc(O)cc1)c1ccccc1`: the cytotoxicity call is “active”.

For `C[C@@H]1CN([C@H](C)CO)C(=O)c2cccc(NC(=O)c3nc4ccccc4s3)c2O[C@H]1CN(C)Cc1ccc(Oc2ccccc2)cc1`, the cytotoxicity call is “inactive”. On to `C[C@@H]1CCCCO[C@@H](CN(C)C(=O)Nc2ccc3c(c2)OCO3)[C@@H](C)CN([C@@H](C)CO)C(=O)c2cc(NC(=O)Nc3ccc(C(F)(F)F)cc3)ccc2O1`, for which the cytotoxicity call was “inactive”. Regarding `COc1ccc(CN(C)C[C@@H]2OCCCC[C@@H](C)Oc3ccc(NC(=O)Nc4ccc(F)cc4)cc3C(=O)N([C@@H](C)CO)C[C@@H]2C)cc1`, the cytotoxicity call was “inactive”. Regarding `O=C(C[C@@H]1C=C[C@H](NC(=O)c2cccc(F)c2)[C@@H](CO)O1)NCCN1CCCC1`, the cytotoxicity call was “inactive”.

With `C[C@@H]1CN([C@@H](C)CO)C(=O)Cc2cc(NC(=O)Cc3ccccc3)ccc2O[C@H]1CN(C)C(=O)Nc1ccc(C(F)(F)F)cc1`, the cytotoxicity call was “inactive”. In the case of `COc1cc(C)nc(SCC(N)=O)n1`, the cytotoxicity call was “inactive”. For the compound `COc1ccc(NC(=O)N(C)C[C@H]2OCCCC[C@@H](C)Oc3ccc(NC(=O)Nc4ccccc4)cc3C(=O)N([C@H](C)CO)C[C@@H]2C)cc1`, the cytotoxicity call is “active”. In the case of `C[C@@H]1CN([C@@H](C)CO)S(=O)(=O)c2ccc(-c3ccncc3)cc2O[C@@H]1CN(C)S(=O)(=O)c1ccccc1F`, the cytotoxicity call is “inactive”. For `C[C@@H]1O[C@@H](O[C@H]2[C@H](O)[C@@H](O)[C@H](OC[C@H]3O[C@@H](OC(=O)[C@]45CCC(C)(C)C[C@@H]4C4=CC[C@H]6[C@@]7(C)CC[C@H](O[C@H]8OC[C@H](O)[C@H](O)[C@H]8O[C@H]8O[C@@H](C)[C@H](O)[C@@H](O)[C@H]8O)[C@@](C)(CO)[C@@H]7CC[C@@]6(C)[C@]4(C)CC5)[C@H](O)[C@@H](O)[C@@H]3O)O[C@@H]2CO)[C@H](O)[C@H](O)[C@H]1O`, the cytotoxicity call was “inactive”. With `C[C@@H]1CCCCO[C@H](CN(C)Cc2ccc3c(c2)OCO3)[C@@H](C)CN([C@H](C)CO)C(=O)c2cc(NC(=O)Nc3ccc4c(c3)OCO4)ccc2O1`, the cytotoxicity call is “inactive”. As to `O=C(O)c1c(Br)c(Br)c(Br)c(Br)c1-c1c2ccc(=O)cc-2oc2cc(O)ccc12`, the cytotoxicity call was “inactive”. `C[C@H]1CCCCO[C@H](CN(C)CC2CCCCC2)[C@@H](C)CN([C@@H](C)CO)C(=O)c2cc(NC(=O)Nc3ccccc3)ccc2O1`: the cytotoxicity call was “inactive”.

As for `CO[C@H](CN(C)C(=O)C1CCOCC1)[C@@H](C)CN(C(=O)Nc1ccc(C(F)(F)F)cc1)[C@@H](C)CO`, the cytotoxicity call is “inactive”.

Consider `C[C@@H]1CCCCO[C@@H](CN(C)S(=O)(=O)c2ccc(Cl)cc2)[C@@H](C)CN([C@H](C)CO)C(=O)c2cc(NC(=O)Nc3ccccc3)ccc2O1`, for which the cytotoxicity call was “inactive”. With `C[C@H]1CN([C@@H](C)CO)C(=O)Cc2cc(NS(=O)(=O)c3ccc(Cl)cc3)ccc2O[C@H]1CN(C)C(=O)Nc1cccc2ccccc12`, the cytotoxicity call was “inactive”. As to `CC1CCC2(C(=O)O)CCC3(C)C(=CCC4C5(C)CCC(O)C(C)(C)C5CCC43C)C2C1C` (stereo not drawn), the cytotoxicity call is “active”. In the case of `N#CCCn1nc2c(c1N)CCC2`, the cytotoxicity call is “inactive”.

With `C[C@H]1CN([C@@H](C)CO)C(=O)Cc2cc(NC(=O)CCN3CCOCC3)ccc2O[C@H]1CN(C)S(=O)(=O)c1cn(C)cn1`, the cytotoxicity call is “inactive”. As for `COc1cc(C2c3cc4c(cc3C(OC3OC5COC(C)OC5C(O)C3O)C3COC(=O)C23)OCO4)cc(OC)c1O` (stereo not drawn), the cytotoxicity call was “inactive”. For `C[C@H]1CCCCO[C@H](CN(C)Cc2ccc(Cl)c(Cl)c2)[C@@H](C)CN([C@@H](C)CO)C(=O)c2cc(NC(=O)Nc3ccc(C(F)(F)F)cc3)ccc2O1`, the cytotoxicity call was “inactive”. Regarding `C[C@@H]1CCCCO[C@@H](CN(C)Cc2ccc(Cl)c(Cl)c2)[C@H](C)CN([C@H](C)CO)C(=O)c2cc(NC(=O)C3CCCCC3)ccc2O1`, the cytotoxicity call is “active”.

`C[C@@H]1CN([C@@H](C)CO)C(=O)Cc2cc(NC(=O)c3ccncc3)ccc2O[C@H]1CN(C)Cc1ccc(-c2ccccc2)cc1`: the cytotoxicity call was “active”. Take `C[C@@H]1CCCCO[C@@H](CN(C)C(=O)NC2CCCCC2)[C@@H](C)CN([C@@H](C)CO)C(=O)c2cc(NS(=O)(=O)c3ccc(F)cc3)ccc2O1`: the cytotoxicity call was “inactive”. On to `COC(=O)C1=C(C)NC(C)=C(C(=O)NCCCN2CCC(c3ccccc3)(c3ccccc3)CC2)[C@@H]1c1ccc([N+](=O)[O-])cc1`, for which the cytotoxicity call was “active”.

Regarding `C[C@H](CO)N1C[C@H](C)[C@H](CN(C)C(=O)Cc2ccccc2)OCCCC[C@H](C)Oc2ccc(NC(=O)Nc3ccc4c(c3)OCO4)cc2C1=O`, the cytotoxicity call was “active”. Regarding `CCc1cc(=O)oc2c(C)c(O[C@@H]3O[C@H](CO)[C@@H](O)[C@H](O)[C@H]3O)ccc12`, the cytotoxicity call is “inactive”. As to `Cc1noc(C)c1S(=O)(=O)Nc1ccc2c(c1)C(=O)N([C@H](C)CO)C[C@H](C)[C@@H](CN(C)Cc1ccc(C(=O)Nc3ccccc3N)cc1)OCCCC[C@@H](C)O2`, the cytotoxicity call is “active”. As to `Cc1ccc(-c2ccc3c(c2)O[C@@H](CN(C)C(=O)CN(C)C)[C@@H](C)CN([C@H](C)CO)S3(=O)=O)cc1`, the cytotoxicity call was “inactive”.

In the case of `CN1CCN(C(=O)C[C@@H]2CC[C@H]3[C@@H](COc4ccc(NC(=O)c5cccs5)cc4C(=O)N3C)O2)CC1`, the cytotoxicity call was “inactive”. As to `C[C@@H]1CCCCO[C@@H](CN(C)C(=O)CCC(F)(F)F)[C@@H](C)CN([C@H](C)CO)C(=O)c2cc(NS(=O)(=O)c3ccc(F)cc3)ccc2O1`, the cytotoxicity call was “inactive”. On to `CC1(C)OC(=O)C2(C(=O)O1)[C@@H](c1ccc(-c3cccc(Br)c3)cc1)CC(=O)C[C@H]2c1ccccc1`, for which the cytotoxicity call is “inactive”. In the case of `C[C@@H]1CN([C@@H](C)CO)C(=O)c2cccc(NS(=O)(=O)c3cccs3)c2O[C@@H]1CN(C)Cc1ccc(Oc2ccccc2)cc1`, the cytotoxicity call was “inactive”.

Consider `C[C@@H]1CCCCO[C@@H](CN(C)S(=O)(=O)c2ccccc2)[C@@H](C)CN([C@@H](C)CO)C(=O)c2cc(NC(=O)Nc3ccc4c(c3)OCO4)ccc2O1`, for which the cytotoxicity call was “inactive”.

Take `CC(C)NC(=O)Nc1cccc2c1O[C@H](CN(C)Cc1ccc(Oc3ccccc3)cc1)[C@@H](C)CN([C@H](C)CO)C2=O`: the cytotoxicity call is “inactive”. For the compound `COc1ccc(S(=O)(=O)N[C@H]2CC[C@@H](CCNC(=O)CN3CCOCC3)O[C@H]2CO)cc1`, the cytotoxicity call is “inactive”. Regarding `Cc1ccc(S(=O)(=O)Nc2ccc3c(c2)CC(=O)N([C@H](C)CO)C[C@H](C)[C@@H](CN(C)Cc2ccc(-c4ccccc4)cc2)O3)cc1`, the cytotoxicity call was “active”. With `C[C@H](CO)N1C[C@H](C)[C@H](CN(C)C(=O)Nc2ccc(C(F)(F)F)cc2)Oc2ncc(-c3ccc(C#N)cc3)cc2C1=O`, the cytotoxicity call was “inactive”. As for `C[C@@H]1CN([C@@H](C)CO)C(=O)c2cc(NS(=O)(=O)c3cccs3)ccc2O[C@@H](C)CCCCO[C@@H]1CN(C)C(=O)Nc1ccc(C(F)(F)F)cc1`, the cytotoxicity call was “inactive”. On to `C[C@H]1CCCCO[C@H](CN(C)C(=O)NC2CCCCC2)[C@@H](C)CN([C@@H](C)CO)C(=O)c2cc(NC(=O)Nc3ccc(C(F)(F)F)cc3)ccc2O1`, for which the cytotoxicity call was “active”. Consider `c1n[nH]cc1-c1cn[nH]c1`, for which the cytotoxicity call was “inactive”. For the compound `COc1ccc(NC(=O)Nc2cccc3c2O[C@H](CN(C)Cc2ccc(Cl)c(Cl)c2)[C@H](C)CN([C@@H](C)CO)C3=O)cc1`, the cytotoxicity call is “inactive”. With `CCN(CC)CCNc1ccc(COc2ccccc2/C=C(C)/C=C/C(=O)NO)c2sc3ccccc3c(=O)c12` the entry was “inactive”. As to `COc1ccc([Si](C)(C)[C@@H]2[C@@H](CC(=O)N(CCO)Cc3ccccc3)O[C@]3(C(=O)N(Cc4ccc(N5CCC5=O)cc4)c4ccccc43)[C@H]2C)cc1`, the cytotoxicity call was “inactive”.

Take `C[C@@H]1CCCCO[C@@H](CN(C)C(=O)NC2CCCCC2)[C@H](C)CN([C@H](C)CO)C(=O)c2cc(NS(=O)(=O)c3ccc(Cl)cc3)ccc2O1`: the cytotoxicity call is “inactive”.

On to `O/N=C1\CCCCc2c1[nH]c1ccc(C3CCCCC3)cc21`, for which the cytotoxicity call was “inactive”. Turning to `COc1ccc(NC(=O)N(C)C[C@H]2OCCCC[C@H](C)Oc3ccc(NC(=O)Nc4ccccc4)cc3C(=O)N([C@H](C)CO)C[C@@H]2C)cc1`, the cytotoxicity call was “inactive”. As for `COc1ccc2c3c(n(c2c1)C)[C@H](CO)N(C[C@]13CN(Cc2ccncc2)C1)C(=O)CN1CCOCC1`, the cytotoxicity call was “inactive”. Consider `C[C@@H]1CN([C@@H](C)CO)C(=O)c2cc(NC(=O)CCN3CCOCC3)ccc2O[C@@H]1CN(C)S(=O)(=O)c1ccc(Cl)cc1`, for which the cytotoxicity call was “inactive”. `C[C@@H]1CCCCO[C@@H](CN(C)C(=O)c2ccncc2)[C@@H](C)CN([C@H](C)CO)C(=O)c2cc(NC(=O)NC3CCCCC3)ccc2O1`: the cytotoxicity call was “inactive”.
